Growth data for 10 compounds are collected here from PubChem BioAssay (NCI).

Compounds without any hit were thinned out: in the full panel of roughly 83,000, 20% have a hit.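 Cell lines were cultured in 96-well plates, exposed to a single compound concentration, and assessed for percent growth 48 hours later.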 A number with no mark means an inactive call. The source made the active and inactive calls. Rule for the calls: active = growth percent below 10; inactive = the rest.

Test systems include NCI-H226 lung; NCI-H322M lung; HOP-62 NSCLC; NCI-H460 lung; HOP-92 NSCLC; NCI-H522 lung; A549/ATCC NSCLC; 786-0 renal; COLO 205 colon; DU-145 prostate; K-562 leukemia; MALME-3M melanoma; MDA-MB-231 breast; RXF 393 renal; SF-268 CNS; SF-295 CNS; SF-539 CNS; UACC-257 melanoma; M14 melanoma.
Experiment in all cases: NCI-60 one-dose screen, 48 h (100 = growth as untreated, 0 = no growth, -100 = all killed)
What all share (conditions): 10 µM unless noted

In the case of `COCC(=O)NC/C=C/c1ccc2ncnc(Nc3ccc(Oc4ccc(C)nc4)c(C)c3)c2c1`, the growth in the experiment with NCI-H226 lung is 53.5%; in the experiment on NCI-H322M lung, 10.8%; with HOP-62 NSCLC, 58.8%; in the experiment with NCI-H460 lung, 50.7%; with HOP-92 NSCLC, 23.8%; with NCI-H522 lung, 14.8%. Also, the growth with A549/ATCC NSCLC is 46%; in the experiment with 786-0 renal it was 55%; in the experiment with COLO 205 colon, 9.48% (active); in the experiment with DU-145 prostate, 30.7%; in the experiment on K-562 leukemia it was 47.9%; in the experiment on MALME-3M melanoma, 4.79% (active). Moreover, the growth in the experiment with MDA-MB-231 breast is 42.7%; in the experiment with RXF 393 renal, 45.4%; in the experiment with SF-268 CNS, 52.3%; in the experiment on SF-295 CNS it was 62.4%; with SF-539 CNS it was 48%; in the experiment on UACC-257 melanoma, 24.6%. In the experiment on M14 melanoma, the growth is 13.1%.
For the compound `COc1cc(Nc2ncc(F)c(Nc3ccc4c(n3)N(COP(=O)(O)O)C(=O)C(C)(C)O4)n2)cc(OC)c1OC`, the growth in the experiment on NCI-H322M lung was 20.6%; in the experiment with HOP-62 NSCLC it was 2.67% (active); with NCI-H460 lung it was 25.4%; with NCI-H522 lung it was -28.5% (active); in the experiment with A549/ATCC NSCLC, 0.294% (active); in the experiment on 786-0 renal, -23.8% (active). Also, the growth in the experiment on COLO 205 colon was -22.8% (active); in the experiment with DU-145 prostate, 30.9%; in the experiment with K-562 leukemia it was 32.3%; in the experiment with MALME-3M melanoma, 53.1%; in the experiment with MDA-MB-231 breast, 15.9%; in the experiment on RXF 393 renal, -79.9% (active). The growth in the experiment on SF-268 CNS is 7.3% (active); in the experiment on SF-295 CNS it was 15.5%; with SF-539 CNS it was -70.1% (active); in the experiment with UACC-257 melanoma, 66.2%; in the experiment with M14 melanoma it was 39%.
Regarding `CC(=Nc1ccccc1)C1=C(O)C(Cc2ccccc2)NC1=O` (configuration not stated), the growth is 15.4% with NCI-H226 lung; 45.7% in the experiment with NCI-H322M lung; 16.7% with HOP-62 NSCLC; 3.86% (active) in the experiment on NCI-H460 lung; -9.07% (active) in the experiment with HOP-92 NSCLC; -15.4% (active) in the experiment on NCI-H522 lung. The growth with A549/ATCC NSCLC is -28.9% (active); in the experiment with 786-0 renal, 8.26% (active); in the experiment on COLO 205 colon it was -71.8% (active); in the experiment with DU-145 prostate, -31.5% (active); in the experiment with MALME-3M melanoma, 58.6%; in the experiment with MDA-MB-231 breast, -1.28% (active). Further, the growth in the experiment with SF-268 CNS is 14.1%; in the experiment with SF-295 CNS, -19.1% (active); in the experiment on SF-539 CNS, -33.8% (active); in the experiment on M14 melanoma, -16.6% (active).
Regarding `Nc1c2c(c(O)c3c1=C(CO)C=N3)=NCCS2`, the growth was -85.9% (active) with NCI-H226 lung; -96% (active) in the experiment on NCI-H322M lung; -79.3% (active) in the experiment with HOP-62 NSCLC; -60.5% (active) with NCI-H460 lung; -71.2% (active) in the experiment on HOP-92 NSCLC; -46.4% (active) in the experiment on NCI-H522 lung. In addition, the growth in the experiment on A549/ATCC NSCLC was -72% (active); in the experiment with 786-0 renal it was -82.6% (active); in the experiment on COLO 205 colon, -72.8% (active); in the experiment on DU-145 prostate, -93% (active); in the experiment with K-562 leukemia, -33.1% (active); with MALME-3M melanoma, -96.6% (active). The growth is 2.38% (active) in the experiment with MDA-MB-231 breast; -47.9% (active) with SF-268 CNS; -94.5% (active) with SF-295 CNS; -95.8% (active) in the experiment on SF-539 CNS; -89.7% (active) in the experiment with M14 melanoma.
Take `Cc1ncc(-c2ccnc(Nc3ccc(S(C)(=O)=O)cc3)n2)n1C(C)C`: the growth with NCI-H226 lung is 6.32% (active); in the experiment on NCI-H322M lung it was -10.8% (active); in the experiment on HOP-62 NSCLC, -14% (active); in the experiment on NCI-H460 lung it was -17.2% (active); in the experiment with HOP-92 NSCLC it was -4.8% (active); in the experiment with NCI-H522 lung, -24.9% (active). Moreover, the growth in the experiment with A549/ATCC NSCLC was 1.7% (active); in the experiment on 786-0 renal it was 4.84% (active); in the experiment with COLO 205 colon it was -27.4% (active); in the experiment with DU-145 prostate it was 4.62% (active); with K-562 leukemia, 3.66% (active); in the experiment on MALME-3M melanoma, -47.7% (active). Further, the growth in the experiment on MDA-MB-231 breast was -8.39% (active); with RXF 393 renal, -50.9% (active); with SF-268 CNS it was 3.67% (active); in the experiment with SF-295 CNS, -0.591% (active); in the experiment with SF-539 CNS it was -65.4% (active); with UACC-257 melanoma it was -28.3% (active). In addition, the growth with M14 melanoma was -74.5% (active).
For the compound `Nc1nc(=S)c2ncn(C3OC(COC(=O)c4ccc(Cl)cc4)C(OC(=O)c4ccc(Cl)cc4)C3OC(=O)c3ccc(Cl)cc3)c2[nH]1` (configuration not stated), the growth in the experiment with NCI-H226 lung was 86.9%; in the experiment on NCI-H322M lung, 97.8%; in the experiment on HOP-62 NSCLC, 106%; in the experiment with NCI-H460 lung it was 91.1%; in the experiment with NCI-H522 lung, 86.8%; in the experiment on A549/ATCC NSCLC, 98%. Besides, the growth with 786-0 renal is 84.4%; in the experiment on COLO 205 colon, 123%; in the experiment with DU-145 prostate, 105%; with MALME-3M melanoma, 102%; in the experiment with MDA-MB-231 breast it was 88%; with SF-268 CNS it was 90.4%. The figures for the growth with SF-295 CNS, with SF-539 CNS and in the experiment on M14 melanoma were 114%, 89.9% and 99.4%, respectively.
Turning to `COc1ccc(Cc2cc(-c3ccccc3C)n[nH]c2=O)cc1`, the growth in the experiment with NCI-H226 lung was 87.3%; in the experiment on NCI-H322M lung, 129%; with HOP-62 NSCLC, 97.8%; in the experiment with NCI-H460 lung it was 105%; in the experiment with HOP-92 NSCLC, 22.7%; with NCI-H522 lung it was 105%. The growth is 99.9% in the experiment on A549/ATCC NSCLC; 105% with 786-0 renal; 100% in the experiment on COLO 205 colon; 93.2% with DU-145 prostate; 110% with K-562 leukemia; 154% in the experiment with MALME-3M melanoma. For the same compound, the growth with MDA-MB-231 breast is 84.6%; with RXF 393 renal it was 99.2%; in the experiment with SF-268 CNS, 85%; in the experiment on SF-295 CNS, 116%; in the experiment with SF-539 CNS it was 97.8%; with UACC-257 melanoma, 119%. Besides, the growth with M14 melanoma was 115%.
Consider `Ic1ccccc1-c1ccccc1`, for which the growth was 106% in the experiment with NCI-H226 lung; 114% with NCI-H322M lung; 100% in the experiment on HOP-62 NSCLC; 100% with NCI-H460 lung; 87.3% in the experiment on HOP-92 NSCLC; 94.9% in the experiment with NCI-H522 lung. In addition, the growth with A549/ATCC NSCLC is 87.9%; in the experiment with 786-0 renal it was 108%; in the experiment with COLO 205 colon it was 96.4%; in the experiment with DU-145 prostate, 114%; in the experiment on K-562 leukemia, 104%; with MALME-3M melanoma it was 95%. Also, the growth with MDA-MB-231 breast is 102%; in the experiment on RXF 393 renal, 105%; with SF-268 CNS it was 105%; in the experiment on SF-295 CNS, 122%; in the experiment on SF-539 CNS, 108%; in the experiment on UACC-257 melanoma, 99%. Moreover, in the experiment on M14 melanoma, the growth was 103%.
For `C[C@H]1Oc2cc(cnc2N)-c2c(nn(C)c2C#N)CN(C)C(=O)c2ccc(F)cc21`, the growth is 92.2% in the experiment on NCI-H226 lung; 104% with NCI-H322M lung; 50% with HOP-62 NSCLC; 96.7% with NCI-H460 lung; 48.4% with HOP-92 NSCLC; 66.5% with NCI-H522 lung. For the same compound, the growth in the experiment with 786-0 renal is 77.9%; in the experiment with COLO 205 colon it was 36.3%; in the experiment with DU-145 prostate it was 91.9%; in the experiment with K-562 leukemia it was 79.4%; with MALME-3M melanoma, 95.6%; in the experiment on MDA-MB-231 breast, 69.7%. For the same compound, the growth in the experiment with RXF 393 renal was 85.5%; in the experiment on SF-268 CNS, 73.1%; in the experiment with SF-295 CNS, 85.9%; in the experiment on SF-539 CNS it was 96.4%; in the experiment with UACC-257 melanoma it was 58.5%; with M14 melanoma, 71.9%.
Regarding `CC12O[C@H](C[C@@H](OC(=O)CCC(=O)O)[C@H]1O)n1c3ccccc3c3c4c(c5c6ccccc6n2c5c31)C(=O)NC4=O`, the growth was 9.15% (active) in the experiment on NCI-H226 lung; 34.3% in the experiment with NCI-H322M lung; 13.5% with HOP-62 NSCLC; 20.2% in the experiment on NCI-H460 lung; 7.85% (active) in the experiment with HOP-92 NSCLC; 21% with NCI-H522 lung. Besides, the growth is 13.8% in the experiment with A549/ATCC NSCLC; 36.8% with 786-0 renal; -16.4% (active) in the experiment on COLO 205 colon; 41.8% with DU-145 prostate; 44.5% in the experiment on K-562 leukemia; -21.6% (active) in the experiment with MALME-3M melanoma. For the same compound, the growth in the experiment with MDA-MB-231 breast was 64.3%; in the experiment with RXF 393 renal it was -3.02% (active); in the experiment with SF-268 CNS, 46.4%; in the experiment on SF-295 CNS it was 13.1%; in the experiment with SF-539 CNS, -8.98% (active); in the experiment with M14 melanoma, -6.7% (active).
